Test results as given in the supplement of paper PMC11219838.

Each compound was assayed on Caenorhabditis elegans L1 (N2) (assay: survival and reproduction score of C. elegans L1 (0: 0-10 living worms, 1: 11-20, 2: 21-50, 3: >50, 4: overgrown) (score 0-4); higher = more worms, less nematicidal, active = 1 or less; extreme values may be limits of the assay). Conditions: 60 µM; 6 days; temperature: 20 °C.
Procedure, shortened: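 Compound was pinned to a final 60 µM (0.6% v/v DMSO) into 96-well wells, each holding about 20 synchronized C. elegans N2 L1s and E. coli HB101 in liquid NGM. After 6 days of shaking at 200 rpm and 20 °C in sealed plates, the worms in each well were examined. The ordinal readout of survival and reproduction, based on living worms per well, was assessed under a dissection microscope. On this scale 0 meant 0–10 worms and 4 meant overgrown, starved wells, and two biological replicates were averaged.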

Structure (SMILES) | survival and reproduction score
O=C(c1ccccc1-c1nc(-c2ccc(F)cc2)no1)N1CCCC1 | 4 (inactive)
Ic1ccccc1-c1nc(-c2cccnc2)no1 | 3.5 (inactive)
Cc1ccc(CSc2nnc(-c3ccco3)o2)c(C)c1 | 0 (active)
CCCCC(=O)Nc1ccccc1-c1nc(-c2ccccn2)no1 | 4 (inactive)
Cc1cc(Cl)ccc1OCc1nc(-c2ccccc2)no1 | 4 (inactive)
c1ccc2c(-c3nc(-c4ccncc4)no3)cccc2c1 | 4 (inactive)
COc1ccc(-c2nnc(SCc3c(Cl)cccc3Cl)o2)cc1 | 4 (inactive)
Ic1ccc(OCc2nc(-c3ccncc3)no2)cc1 | 4 (inactive)
Cn1c(SCc2cccc(F)c2)nnc1-c1ccco1 | 4 (inactive)
Fc1ccc(-c2noc(-c3ccc(Cl)cc3)n2)cc1 | 1 (active)
Cc1ccc(-c2noc(CSc3nc4ccccc4[nH]3)n2)cc1 | 4 (inactive)
Cc1ccc(-c2nc(-c3ccccc3)no2)cc1C | 4 (inactive)
c1ccc(-c2noc(CSc3nc4ccccc4[nH]3)n2)cc1 | 4 (inactive)
COc1cccc(NC(=O)CSc2nnc(-c3ccc(C)cc3)o2)c1 | 4 (inactive)
Cc1cccc(OCc2nc(-c3ccc(Br)cc3)no2)c1 | 4 (inactive)
CCCC(=O)Nc1ccccc1-c1nc(-c2ccncc2)no1 | 4 (inactive)
COc1cccc(-c2nnc(SCc3ccccc3)o2)c1 | 4 (inactive)
Cc1cc(OCc2nc(-c3ccccc3)no2)ccc1Cl | 4 (inactive)
Cc1cccc(-c2noc(-c3ccc(C)cc3Cl)n2)c1 | 4 (inactive)
CN(C)C(=O)c1ccccc1-c1nc(-c2ccccc2Cl)no1 | 4 (inactive)

Structure (SMILES) | survival and reproduction score
Cc1ccc(-c2nc(-c3ccc4c(c3)OCO4)no2)cc1 | 4 (inactive)
Fc1ccc(-c2noc(-c3ccc(Br)cc3)n2)cc1 | 0 (active)
CCOc1nc(C)ccc1-c1noc(-c2cccc(C)c2)n1 | 4 (inactive)
CC(C)(C)c1ccc(-c2nnc(SCC(=O)c3ccc(F)cc3)o2)cc1 | 4 (inactive)
COc1cccc(-c2nnc(SCC(=O)Nc3ccccc3)o2)c1 | 4 (inactive)
O=C(CSc1nnc(-c2ccc(Cl)cc2Cl)o1)Nc1ccccn1 | 4 (inactive)
Cc1cc(C)cc(OCc2nc(-c3ccccc3Cl)no2)c1 | 4 (inactive)
COc1ccc(-c2nnc(SCc3ccc(C#N)cc3)o2)cc1 | 4 (inactive)
O=C(Nc1ccccc1-c1nc(-c2ccncc2)no1)c1ccccc1Cl | 4 (inactive)
Fc1cccc(-c2nc(-c3cccnc3)no2)c1 | 0 (active)
Cc1ccc(NC(=O)CSc2nnc(-c3ccccc3)o2)cc1C | 4 (inactive)
COc1cccc(-c2nnc(SCC(=O)NC3CCCCC3)o2)c1 | 4 (inactive)
CCOc1ccccc1-c1nnc(SCC(=O)Nc2nc(C)cs2)o1 | 4 (inactive)
CCCOc1ccc(-c2nc(-c3ccncc3)no2)cc1 | 0 (active)
Brc1ccc(-c2nc(-c3cccnc3)no2)cc1 | 0 (active)
c1ccc(COc2cccc(-c3nc(-c4ccccn4)no3)c2)cc1 | 4 (inactive)
COc1ccc(-c2nnc(SCC(=O)c3ccc4ccccc4c3)o2)cc1 | 4 (inactive)
O=C(CSc1nnc(-c2ccccc2)o1)NC1CCCCC1 | 4 (inactive)
Clc1cccc(-c2nc(-c3ccccc3Cl)no2)c1 | 4 (inactive)
